Source: PubChem BioAssay (National Center for Advancing Translational Sciences (NCATS))
Sampled rows, rich in hits. Any-hit rate of the full collection: about 7.3%.
ELG1 genotoxic: genotoxicity induction in ELG1-luciferase HEK293T cells. hit rate 1.3% among 330,000. HEK293T ELG1-luciferase reporter, luminescence, 16 h. Potency, µM (titrated, usually from 46 µM), for the others: top-dose activity change, positive = activation, actives largely listed as activators; further: % of control where 0% means no effect; nearly all actives have a fitted effect of over 60% in size
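Genotoxicity was scored as increased ELG1-luciferase reporter signal, measured by ONE-Glo luminescence (30 min, room temperature). Compound or vehicle exposure of the HEK293T reporter cells lasted 16 hr at 37°C.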
uPA surface inh: inhibitors of cell surface uPA generation; cell surface uPA generation assay, qHTS; Potency, µM (series often up to 38.3 µM), for the others: top-dose activity change, negative = inhibition, actives largely listed as inhibitors; hit rate 0.31% among 330,000; AID 540303; active means well fitted inhibition curve with a large enough effect; inconclusive means small, poorly fitted or top-dose-only effect; inactive means no such curve, though single readings can be large or run the other way; tested in mouse RAW 264.7 cells; further: on the % scale 0 is the no-effect control and ±100 the full control effect; nearly all actives have a fitted effect of over 55% in size
Rab9 promoter act: Rab9 promoter activation. Huh7 Rab9 promoter-luciferase reporter, luminescence, 24 h. Potency, µM (doses to about 9.22 µM), for inactives: at the highest dose activation, negative = inhibition, usual class: activators. hit rate 2.8% among 320,000. AID 485297; further: % of control where 0% means no effect; nearly all actives have a fitted effect of over 60% in size
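Luminescence read-out: Huh7 cells stably expressing Rab9-luciferase, treated 24 h with compound at 37 °C, then lysed with luciferase reagent for 10 min at ambient before reading.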
FLuc modulator: firefly luciferase modulation, counter-screen for miR-21 project; P08659; purified FLuc, Km substrates, luminescence inhibition; Potency, µM (top dose mostly 57.5 µM), for the others: at the highest dose activity change, negative = inhibition, most hits filed as inhibitors; hit rate 6.9% among 360,000; AID 588342;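 further: plate controls were vehicle for no effect and reference inhibitor for full effect; nearly all actives have a fitted effect of over 55% in size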
Target sequence (P08659 whole entry, looked up): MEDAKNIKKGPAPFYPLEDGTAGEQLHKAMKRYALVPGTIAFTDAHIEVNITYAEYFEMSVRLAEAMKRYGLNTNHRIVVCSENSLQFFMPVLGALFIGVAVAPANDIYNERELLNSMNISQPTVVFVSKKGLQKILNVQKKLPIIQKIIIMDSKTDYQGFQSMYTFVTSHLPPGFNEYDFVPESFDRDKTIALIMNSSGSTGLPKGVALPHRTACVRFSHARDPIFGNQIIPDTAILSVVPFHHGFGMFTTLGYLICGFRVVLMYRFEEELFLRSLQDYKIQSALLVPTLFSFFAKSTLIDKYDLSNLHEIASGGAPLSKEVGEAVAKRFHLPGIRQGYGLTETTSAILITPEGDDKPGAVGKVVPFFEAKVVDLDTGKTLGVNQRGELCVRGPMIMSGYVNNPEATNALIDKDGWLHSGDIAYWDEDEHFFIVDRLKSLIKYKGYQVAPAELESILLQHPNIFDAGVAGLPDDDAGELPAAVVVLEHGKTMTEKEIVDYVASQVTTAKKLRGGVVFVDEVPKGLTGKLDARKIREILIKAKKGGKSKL
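Purified P. pyralis luciferase (10nM final) with 10uM D-luciferin and 10uM ATP (Km levels) in 50mM Tris acetate pH 7.5, 10mM Mg acetate, 0.01% Tween-20, 0.05% BSA; qHTS 6-point titration, ~60 µM downward; luminescence read.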
SMN2 splice up: enhancers of SMN2 splice variant expression; HEK293 SMN2-luciferase splicing reporter, luminescence, 30-36 h; Potency, µM (top dose mostly 46.1 µM), without a hit: at the top dose activity change, positive = activation, actives largely listed as activators; hit rate 2.8% among 210,000; AID 1458; further: % of control where 0% means no effect; nearly all actives have a fitted effect of over 55% in size
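HEK293 cells carry an SMN2 […]–luciferase reporter in which exon 7 inclusion puts luciferase in frame. Cells were plated 10-12 h before compound addition, then incubated 30-36 h at 37C. ONE-Glo luminescence was read; sodium butyrate at 4.5 mM final served as control.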
NPC1 promoter act: NPC1 promoter activation; Huh7 NPC1 promoter luciferase reporter, 24 h; Potency, µM (doses to about 9.22 µM), for the others: at the top dose activation, hits mostly activators; hit rate 2.4% among 320,000; further: % of control where 0% means no effect; nearly all actives have a fitted effect of over 60% in size
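Compounds in DMSO were transferred onto Huh7 NPC1-luciferase reporter cells pre-incubated 2 h; after 24 h at 37 °C, Amplite reagent was dispensed and luminescence recorded 10 min later.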
* = called active by the depositor; ? = inconclusive; · = no result given; [ ] = dose if it differs, or a comment. Unless noted, the call rests on the fitted dose curve; in most records, active means well fitted curve in the direction sought with a large enough effect; inconclusive means small, poorly fitted or top-dose-only effect, or another doubt; inactive means no such curve, though single readings can be large; an effect the other way counts as inactive or inconclusive. Potency means the concentration at half of the fitted maximal effect.

SMILES	ELG1 genotoxic	uPA surface inh	Rab9 promoter act	FLuc modulator	SMN2 splice up	NPC1 promoter act
Cc1ccc(C(=O)N/C(=C\c2ccco2)C(=O)NCCc2c[nH]c3ccccc23)cc1	3.4%	-12.4%	0.0%	15.1µM*	17.4%	0.6%
CC(=O)Oc1ccc(C(=O)Nc2ccccc2C(=O)NCC(C)C)cc1	-0.7%	0.3%	-14.2%	?	?	-0.2%
CCc1cccc(N2C(=O)CSC23C(=O)Nc2ccccc23)c1 (configuration not stated)	·	·	·	1.2%	·	·
Cc1c(CC(=O)NCCc2ccc(Cl)cc2)c(=O)oc2c(C)c3occ(C(C)(C)C)c3cc12	·	·	·	1.2%	2.6%	·
O=C(Nc1nonc1-c1ccc(Cl)cc1)c1ccccc1F	·	·	·	-18.2%	-8.5%	·
Cc1ccsc1/C=N\Nc1cn[nH]c(=O)c1Cl	20.6µM*	-1.9%	2.7%	-19.6%	-0.2%	6.0%
CCOc1ccc(C(=O)Nc2cccc(-c3nc4ccccc4[nH]3)c2C)cc1[N+](=O)[O-]	-1.5%	2.4%	1.6%	9.53µM*	-9.8%	-3.1%
C=CCc1ccccc1OCCn1nnc2ccccc21	-0.2%	-8.5%	5.5%	-8.5%	·	0.2%
COCC1CCCN(C(=O)c2cc(COc3ccc(C(C)=O)cc3)on2)C1 (configuration not stated)	·	8.2%	·	·	·	·
O=C(O)COc1ccccc1C1Nc2ccccc2-c2nnc(SCc3ccc(Cl)cc3)nc2O1 (configuration not stated)	·	·	·	?	-4.8%	·
COc1ccc(C)cc1NC(=O)c1nnn(-c2c(C)cccc2C)c1C	·	·	·	0.0%	·	·
N/C(=N\OC(=O)c1ccccc1)c1cccnc1	?	-24.7%	29.7%	5.36µM*	·	18.8%
O=C(Nc1nc2c(F)cc(F)cc2s1)C1CC1	?	-11.5%	?	?	·	?
CCCCN1C(=O)c2[nH]nc(-c3ccccc3O)c2C1c1cc(Br)c(O)c(OC)c1 (configuration not stated)	·	·	·	-23.4%	16.9%	·
Fc1ccc(CSc2nnc(-c3ccco3)o2)cc1	14.9%	-13.0%	?	?	·	?
COc1ccc(NC(=O)c2cc3ccccc3o2)cc1	6.51µM*	-9.1%	0.562µM*	3.79µM*	?	1.58µM*
O=C(CSc1nccn1-c1ncc(C(F)(F)F)cc1Cl)c1ccc(Br)cc1	?	4.3%	1.58µM*	-18.2%	-34.4%	3.55µM*
Cc1ccc(C(=O)O/N=C(\c2ccccc2)c2cccnc2)cc1	2.4%	-3.6%	0.9%	16.9µM*	-10.3%	-3.1%
CSc1ccccc1NC(=O)c1cc(CC(C)C)on1	20.6µM*	-8.9%	?	?	?	?
O=C(c1ccc(Cl)c(S(=O)(=O)N2CCOCC2)c1)N(c1ccccn1)C1CCCCC1	-10.7%	7.6%	2.9%	-2.4%	-0.1%	2.6%
c1ccc2c(c1)CCN2CCN1CCc2ccccc21	-3.2%	-4.9%	0.0%	-18.6%	-17.2%	2.7%
Cc1cc(=O)n2c(C(=O)Nc3ccc(Br)cc3)c(C(=O)Nc3ccccc3)sc2n1	·	·	·	2.8%	9.5%	·
COc1ccc(C)c2sc(=NC(=O)c3cccc(N4C(=O)CCC4=O)c3)n(C)c12	?	?	?	6.75µM*	·	?
Cc1sc(NC(=O)c2ccco2)c(C(c2cccnc2)N2CCN(c3ccc(F)cc3)CC2)c1C (configuration not stated)	0.517µM*	?	-9.5%	0.1%	-68.0%	-14.3%
Clc1ccc(-n2ncc3c(NC4CCCC4)ncnc32)cc1	·	·	·	0.849µM*	·	·
SMILES	ELG1 genotoxic	uPA surface inh	Rab9 promoter act	FLuc modulator	SMN2 splice up	NPC1 promoter act
c1ccc(-c2csc(NC3CCCCC3)n2)cc1	5.17µM*	1.4%	1µM*	1.69µM*	·	0.794µM*
O=C(O)c1sccc1OCc1ccccc1	-3.2%	-3.6%	0.3%	4.8%	-13.5%	-7.7%
COc1ccc(NC(=S)N2CCCC2)c(OC)c1	0.9%	1.2%	2.3%	1.1%	2.8%	-2.7%
Cc1cccc(NC(=O)Nc2ccc([N+](=O)[O-])cc2)n1	9.1%	10.1%	2.24µM*	1.9%	23.1%	?
COc1cc(NC(=O)Cn2ccn(Cc3ccccc3OC)c(=O)c2=O)cc(OC)c1	·	·	·	2.4%	·	·
C[C@H](CCC(=O)O)[C@H]1CC[C@@H]2[C@H]3CC[C@H]4C[C@@H](O)CC[C@@]4(C)[C@H]3CC[C@]21C	·	·	·	·	7.9%[20.6 µM]	·
Cc1ccc(N2CC(C(=O)Nc3nc4ccc(S(C)(=O)=O)cc4s3)CC2=O)cc1C (configuration not stated)	-7.4%	-2.1%	3.6%	?	·	-1.0%
CCn1c(Oc2ccc(F)cc2F)nc2c1c(=O)n(C)c(=O)n2C	·	·	·	-7.4%	-1.8%	·
COc1cccc(/C=N/Nc2ccnc(=O)[nH]2)c1O	11.1%	-11.2%	-19.9%	16.9µM*	·	-22.2%
CC(=O)c1ccc(OCc2cc(C(=O)N(C)Cc3nc4c(C)cccc4[nH]3)no2)cc1	-9.2%	-3.9%	-4.6%	0.1%	·	-10.0%
Cc1oc(-c2ccccc2Cl)nc1CSc1nc2ncccc2[nH]1	·	·	·	-19.9%	·	·
COc1ccc(/C=N/NC(=O)c2ccc(O)cc2O)cc1CSc1ccccn1	4.1%	0.8%	2.9%	26.9µM*	6.8%	1.3%
COc1ccc(C(=O)C2CCCN(C(=O)CCc3scnc3C)C2)c(C)c1 (configuration not stated)	?	-3.8%	?	19µM*	·	?
COc1ccc(C(=O)Cc2ccccc2C(=O)O)cc1	·	0.3%	·	·	·	·
CCN(CC)c1ccc(NC(=O)c2cncc(Br)c2)cc1	7.0%	5.3%	?	16.9µM*	?	?
O=C(N/N=C/c1ccc(C(F)(F)F)cc1)c1ccc(O)cc1	13.4%	-11.3%	10.9%	10.7µM*	6.2%	15.7%
COc1ccc(NC(=O)C2CCCN(c3ncccn3)C2)cc1 (configuration not stated)	?	-0.5%	2.82µM*	16.9µM*	·	?
Cc1ccccc1CN1CCc2nc(Nc3ccc4c(c3)OCCO4)ncc2C1	·	·	·	13.5µM*	·	·
O=C(Nc1ccccc1)O/N=C/c1ccc(F)cc1	?	7.08µM*	0.794µM*	2.39µM*	·	0.631µM*
Cc1ccc(NC(=O)CCc2c(C)nn(-c3ccc(N4CCCCC4)nn3)c2C)cc1C	11.8%[9.26 µM]	-4.3%	?	12µM*	·	?
COc1ccc(-c2ccc(CNCc3ccccn3)o2)cc1Cl	8.2%	·	-2.9%	?	·	-3.6%
O=C1COc2cc(S(=O)(=O)CCC(=O)N3CCN(c4ccccc4)CC3)c(Cl)cc2N1	·	·	·	-6.6%	·	·
CCOc1ccc(-n2c(=O)c3c4c(sc3n(CC(=O)NC(C)CC)c2=O)CCC4)cc1 (configuration not stated)	·	·	·	-0.4%	7.4%	·
CCOc1cc(C(=O)CCC(=O)OCC(=O)Nc2ccc(C)c(S(=O)(=O)N(C)C)c2)ccc1O	13.6%	-2.8%	0.1%	19µM*	-6.5%	5.4%
O=C(Nc1c(C(=O)N2CCN(c3ccccc3F)CC2)oc2ccccc12)c1ccc(Br)o1	·	·	·	-12.3%	·	·
COc1cccc(C(=O)Nc2ccc3c(C)cc(=O)oc3c2)c1	2.31µM*	-27.0%	0.708µM*	1.9µM*	·	1.12µM*
CC1(C)CC(=O)c2sc(NC(=O)c3cccs3)nc2C1	?	-17.2%	0.501µM*	0.757µM*	2.24µM*	?
